For six compounds, outcome and AC50 results are on record in PubChem BioAssay (EPA / NIEHS).

The target in assay [1] is human Thyroid hormone Receptor alpha (TRa), THRA (gene 7067) (UniProt P10827). The experiment in a line: ATG_hTRa_XSP1: Attagene TRANS-FACTORIAL Multi-Species (XSP1) HepG2 Assay for human Thyroid hormone Receptor alpha (TRa) (AID 2283805). In short, it runs like this: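 HepG2 cells transiently transfected with GAL4-UAS reporter units expressing chimeric NR-Gal4 proteins, dosed 24 hours with 3 nM 6-alpha-fluorotestosterone present. Reporter mRNA measured by RT-PCR and capillary electrophoresis; gain of signal fitted versus DMSO.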

For assay [2], the target named is zebrafish Thyroid Hormone Receptor alpha (TRa), thraa (gene 30670) (UniProt Q98867). The experiment in a line: ATG_zfTRa_XSP1: Attagene TRANS-FACTORIAL Multi-Species (XSP1) HepG2 Assay for zebrafish Thyroid Hormone Receptor alpha (TRa) (AID 2283807). In short, it runs like this: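 HepG2 cells transiently transfected with GAL4-UAS reporter units including a zebrafish TRa–Gal4 chimera, dosed 24 h with 3 nM 6-alpha-fluorotestosterone present. Reporter mRNA quantified by RT-PCR and capillary electrophoresis; gain versus DMSO.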

Assay [3] concerns the target human Thyroid hormone Receptor beta (TRb), THRB (gene 7068) (UniProt P10828). As to the kind of experiment: ATG_hTRb_XSP1: Attagene TRANS-FACTORIAL Multi-Species (XSP1) HepG2 Assay for human Thyroid hormone Receptor beta (TRb) (AID 2283808). In a few lines:
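HepG2 cells transiently transfected with reporter units driving GAL4-UAS reporters for chimeric NR-Gal4 proteins; 24 h chemical exposure with 3 nM 6-alpha-fluorotestosterone present. Reporter mRNA quantified by RT-PCR and capillary electrophoresis, gain of signal versus DMSO.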

The target in assay [4] is zebrafish Thyroid Hormone Receptor beta (TRb), thrb (gene 30607) (UniProt Q9PVE4). As to the kind of experiment: ATG_zfTRb_XSP1: Attagene TRANS-FACTORIAL Multi-Species (XSP1) HepG2 Assay for zebrafish Thyroid Hormone Receptor beta (TRb) (AID 2283809). In short, it runs like this: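 HepG2 cells transiently transfected with multiplexed GAL4-UAS reporter units expressing chimeric zebrafish TRb–Gal4. Dosed 24 h with 3 nM 6-alpha-fluorotestosterone present; reporter mRNA measured by RT-PCR, HpaI digestion and capillary electrophoresis; gain of signal versus DMSO.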

Assay [5] in a line: ATG_XTT_Cytotoxicity_XSP1: Cytotoxicity Assessment in the Attagene TRANS-FACTORIAL Multi-Species (XSP1) HepG2 Assay (AID 2283810). In a few lines: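 XTT viability readout taken at 24 hours post-dosing in HepG2 liver cells co-treated with 3 nM 6-alpha-fluorotestosterone. Signal loss relative to DMSO controls reflects cytotoxicity.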
In assay [6] the test system is turtle Estrogen Receptor (ERa), gene 101933533. The experiment in a line: ATG_trERa_XSP2: Attagene TRANS-FACTORIAL Multi-Species (XSP2) HepG2 Assay for turtle Estrogen Receptor (ERa) (AID 2283812).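 Note: human HepG2 liver cells transiently expressing turtle ERa-Gal4 chimeric receptor; actives raise reporter signal above DMSO so AC50 reflects agonist activity.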 In a few lines: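 HepG2 cells transiently transfected with GAL4-UAS reporter units expressing turtle ERa-Gal4 chimera. Reporter mRNA measured after 24 h dosing by RT-PCR, fluorescent labelling and capillary electrophoresis; gain of signal fitted versus DMSO.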

The target of assay [7] is Estrogen receptor beta (Homo sapiens) (UniProt Q92731). The experiment in a line: ATG_hERb_XSP2: Attagene TRANS-FACTORIAL Multi-Species (XSP2) HepG2 Assay for human Estrogen Receptor (ERb) (AID 2283813).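 Note: actives raise reporter mRNA above DMSO so AC50 reflects agonist induction.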 In a few lines:
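HepG2 cells transiently transfected with GAL4-UAS reporter units and chimeric human ERb-Gal4, 24 h exposure. Reporter mRNA quantified by RT-PCR with FAM labelling, HpaI digestion and capillary electrophoresis; gain of signal versus DMSO.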

In assay [8] the test system is turtle Androgen Receptor (AR), gene 101947425. The experiment in a line: ATG_trAR_XSP2: Attagene TRANS-FACTORIAL Multi-Species (XSP2) HepG2 Assay for turtle Androgen Receptor (AR) (AID 2283815). In a few lines:
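HepG2 cells transiently transfected with GAL4-UAS reporter units for chimeric NR-Gal4 receptors; 24 h dosing in presence of 3 nM 6-alpha-fluorotestosterone and 1.5 nM norgestrel. Reporter mRNA by RT-PCR and capillary electrophoresis, gain of signal versus DMSO.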

Assay [9] addresses chicken Estrogen Receptor (ERa), ESR1 (gene 396099) (UniProt P06212). As to the kind of experiment: ATG_chERa_XSP2: Attagene TRANS-FACTORIAL Multi-Species (XSP2) HepG2 Assay for chicken Estrogen Receptor (ERa) (AID 2283817).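 Note: actives raise reporter signal above DMSO so AC50 reflects ER activation.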 In short, it runs like this:
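Transiently transfected HepG2 cells expressing chimeric chicken ERa-GAL4 reporter units, dosed 24 h with 3 nM 6-alpha-fluorotestosterone and 1.5 nM norgestrel present. Reporter mRNA measured by RT-PCR and capillary electrophoresis; gain-of-signal fitted relative to DMSO.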

The test system of assay [10] is frog Estrogen Receptor (ER), gene 398734. The experiment in a line: ATG_frER1_XSP2: Attagene TRANS-FACTORIAL Multi-Species (XSP2) HepG2 Assay for frog Estrogen Receptor (ER) (AID 2283821).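 Note: hits raise reporter mRNA above DMSO baseline so potency means agonist or activator.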 In a few lines:
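HepG2 cells transiently transfected with GAL4-UAS reporter units expressing a chimeric frog ER-Gal4 protein; 24 h exposure. Reporter mRNA quantified by RT-PCR, fluorescent labelling and capillary electrophoresis; gain of signal fitted against DMSO baseline.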

Assay [11] in a line: ATG_M_19_XSP2: Attagene TRANS-FACTORIAL Multi-Species (XSP2) HepG2 Assay for M32 Transcription Factor (Internal Marker) (AID 2283822). In a few lines: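 Internal background marker in a multi-species nuclear receptor TRANS panel: transfected HepG2 cells exposed 24 h, with 3 nM 6-alpha-fluorotestosterone and 1.5 nM norgestrel present. Readout is RT-PCR of reporter transcripts resolved by capillary electrophoresis, gain-of-signal versus DMSO.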

In assay [12] the test system is zebrafish Estrogen Receptor (ER2b), gene 317733. As to the kind of experiment: ATG_zfER2b_XSP2: Attagene TRANS-FACTORIAL Multi-Species (XSP2) HepG2 Assay for zebrafish Estrogen Receptor (ER2b) (AID 2283823).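 Note: fitted upward as reporter gain over DMSO so potency reflects activation.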 In short, it runs like this: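 In this multiplexed trans-activation format, HepG2 cells expressing exogenous NR-Gal4 fusions drive GAL4-UAS reporters. Exposure lasts 24 h, and reporter mRNA induction is read by RT-PCR with capillary electrophoresis detection.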

Assay [13] deals with turtle Thyroid Hormone Receptor, alpha (TRa), gene 101949057. The experiment in a line: ATG_trTRa_XSP1: Attagene TRANS-FACTORIAL Multi-Species (XSP1) HepG2 Assay for turtle Thyroid Hormone Receptor, alpha (TRa) (AID 2283806). In a few lines:
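HepG2 cells transiently transfected with GAL4-UAS reporter units and chimeric receptor-Gal4 constructs, with 3 nM 6-alpha-fluorotestosterone present. Reporter mRNA was quantified 24 h after dosing by RT-PCR, 6-FAM labelling and capillary electrophoresis; gain of signal versus DMSO.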

Assay [14] in a line: ATG_M_06_XSP2: Attagene TRANS-FACTORIAL Multi-Species (XSP2) HepG2 Assay for M06 Transcription Factor (Internal Marker) (AID 2283811).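 Note: hits are increases in signal above the DMSO baseline.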 In short, it runs like this:
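HepG2 cells transiently transfected with GAL4-UAS multiple reporter units, medium containing 3 nM 6-alpha-fluorotestosterone and 1.5 nM norgestrel; reporter mRNA measured 24 hours post-dosing by RT-PCR and capillary electrophoresis. Internal background marker, gain of signal vs DMSO.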

Assay [15] concerns the target zebrafish Estrogen Receptor (ER1), esr1 (gene 259252) (UniProt P57717). As to the kind of experiment: ATG_zfER1_XSP2: Attagene TRANS-FACTORIAL Multi-Species (XSP2) HepG2 Assay for zebrafish Estrogen Receptor (ER1) (AID 2283816). In a few lines: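 HepG2 cells transiently transfected with a GAL4-UAS reporter and a chimeric zebrafish ER1-Gal4 construct, dosed 24 h. Reporter mRNA quantified by RT-PCR, labelling, HpaI digestion and capillary electrophoresis, relative to DMSO.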

The target of assay [16] is GAL4 Transcription Factor (Internal Marker), GAL4 (gene 855828) (UniProt P04386). The experiment in a line: ATG_GAL4_XSP2: Attagene TRANS-FACTORIAL Multi-Species (XSP2) HepG2 Assay for GAL4 Transcription Factor (Internal Marker) (AID 2283814).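 Note: GAL4 reporter mRNA background control in MRTU transfected cells not a receptor target.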 In short, it runs like this: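 HepG2 cells transiently transfected with GAL4-UAS reporter units, stimulated with 3 nM 6-alpha-fluorotestosterone plus 1.5 nM norgestrel, dosed 24 h. Reporter mRNA by RT-PCR/capillary electrophoresis; gain-of-signal fit versus DMSO, background control.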

Assay [17] has as its system zebrafish Estrogen Receptor (ER2a), gene 317734. As to the kind of experiment: ATG_zfER2a_XSP2: Attagene TRANS-FACTORIAL Multi-Species (XSP2) HepG2 Assay for zebrafish Estrogen Receptor (ER2a) (AID 2283818).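 Note: hits raise reporter mRNA so AC50 reflects activation of zebrafish ER2a.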 In a few lines:
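HepG2 cells transiently transfected with GAL4-UAS reporter units and chimeric zebrafish ER2a-Gal4, exposed 24 h; medium contains 3 nM 6-alpha-fluorotestosterone and 1.5 nM norgestrel. Reporter mRNA quantified by RT-PCR, HpaI digestion, capillary electrophoresis; gain versus DMSO.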

Where “and” joins values, the source holds several entries; their conditions need not be identical. Equal entries are not always repeated. Inconclusive results are not listed. More than one record can exist for a structure, and the calls need not agree. Calls of active or inactive are those of the source. Rule for the calls: active = hit-call score of the fitted dose curve at least 0.9, where 1 is the maximum; inconclusive = response in the unintended direction; inactive = score below 0.9.

Sequence of GAL4 Transcription Factor (Internal Marker), GAL4 (gene 855828) (P04386 whole entry, looked up, the tested form may be a part): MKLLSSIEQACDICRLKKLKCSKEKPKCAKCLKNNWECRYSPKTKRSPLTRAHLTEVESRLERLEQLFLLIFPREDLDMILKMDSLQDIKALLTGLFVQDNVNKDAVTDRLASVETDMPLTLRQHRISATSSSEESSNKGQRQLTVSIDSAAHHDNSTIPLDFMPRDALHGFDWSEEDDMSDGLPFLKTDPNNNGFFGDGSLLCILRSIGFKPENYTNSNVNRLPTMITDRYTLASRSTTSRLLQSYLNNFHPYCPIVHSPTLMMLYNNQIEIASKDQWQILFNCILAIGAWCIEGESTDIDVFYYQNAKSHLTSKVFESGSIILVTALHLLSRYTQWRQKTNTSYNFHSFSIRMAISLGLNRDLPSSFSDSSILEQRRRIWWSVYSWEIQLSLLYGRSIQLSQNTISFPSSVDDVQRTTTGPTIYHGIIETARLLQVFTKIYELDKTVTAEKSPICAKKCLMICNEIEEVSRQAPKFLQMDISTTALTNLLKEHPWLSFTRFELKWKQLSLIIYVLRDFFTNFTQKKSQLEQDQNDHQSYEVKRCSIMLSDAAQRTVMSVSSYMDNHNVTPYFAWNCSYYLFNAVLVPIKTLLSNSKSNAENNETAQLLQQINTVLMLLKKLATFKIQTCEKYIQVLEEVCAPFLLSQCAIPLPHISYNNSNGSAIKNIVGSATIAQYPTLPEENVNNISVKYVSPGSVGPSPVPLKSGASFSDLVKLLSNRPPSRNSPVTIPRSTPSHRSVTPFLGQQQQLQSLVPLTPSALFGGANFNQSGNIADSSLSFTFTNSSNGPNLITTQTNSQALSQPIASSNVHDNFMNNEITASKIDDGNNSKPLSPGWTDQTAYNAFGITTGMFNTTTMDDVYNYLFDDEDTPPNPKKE
Sequence of zebrafish Thyroid Hormone Receptor alpha (TRa), thraa (gene 30670) (Q98867 whole entry, looked up, the tested form may be a part): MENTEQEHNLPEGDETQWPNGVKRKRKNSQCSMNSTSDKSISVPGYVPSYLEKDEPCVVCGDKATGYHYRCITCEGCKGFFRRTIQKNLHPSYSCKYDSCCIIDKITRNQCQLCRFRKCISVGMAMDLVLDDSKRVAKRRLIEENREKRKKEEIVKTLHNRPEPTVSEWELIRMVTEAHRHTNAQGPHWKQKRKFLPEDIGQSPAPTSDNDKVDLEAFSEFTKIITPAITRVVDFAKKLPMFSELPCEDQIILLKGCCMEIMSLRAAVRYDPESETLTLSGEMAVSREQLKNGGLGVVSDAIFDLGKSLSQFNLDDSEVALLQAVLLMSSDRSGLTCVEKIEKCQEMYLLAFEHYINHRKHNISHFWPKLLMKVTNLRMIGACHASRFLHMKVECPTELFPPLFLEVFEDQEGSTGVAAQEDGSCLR
Sequence of chicken Estrogen Receptor (ERa), ESR1 (gene 396099) (P06212 whole entry, looked up, the tested form may be a part): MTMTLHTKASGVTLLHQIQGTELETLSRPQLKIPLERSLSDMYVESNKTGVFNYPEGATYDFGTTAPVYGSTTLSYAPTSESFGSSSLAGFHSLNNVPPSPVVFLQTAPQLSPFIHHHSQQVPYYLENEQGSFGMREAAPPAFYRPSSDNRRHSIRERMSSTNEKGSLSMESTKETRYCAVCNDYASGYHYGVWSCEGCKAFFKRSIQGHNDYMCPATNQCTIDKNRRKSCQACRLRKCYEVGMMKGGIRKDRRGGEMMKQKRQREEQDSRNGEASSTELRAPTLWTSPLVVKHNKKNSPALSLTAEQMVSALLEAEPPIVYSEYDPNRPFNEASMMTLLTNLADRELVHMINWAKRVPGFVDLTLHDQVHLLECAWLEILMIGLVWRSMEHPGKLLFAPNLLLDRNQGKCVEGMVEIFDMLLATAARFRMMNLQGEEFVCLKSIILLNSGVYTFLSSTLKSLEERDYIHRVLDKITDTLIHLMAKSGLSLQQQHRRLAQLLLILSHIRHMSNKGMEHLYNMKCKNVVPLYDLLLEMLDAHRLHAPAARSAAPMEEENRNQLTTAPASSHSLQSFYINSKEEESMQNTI
Sequence of Estrogen receptor beta (Homo sapiens) (Q92731 whole entry, looked up, the tested form may be a part): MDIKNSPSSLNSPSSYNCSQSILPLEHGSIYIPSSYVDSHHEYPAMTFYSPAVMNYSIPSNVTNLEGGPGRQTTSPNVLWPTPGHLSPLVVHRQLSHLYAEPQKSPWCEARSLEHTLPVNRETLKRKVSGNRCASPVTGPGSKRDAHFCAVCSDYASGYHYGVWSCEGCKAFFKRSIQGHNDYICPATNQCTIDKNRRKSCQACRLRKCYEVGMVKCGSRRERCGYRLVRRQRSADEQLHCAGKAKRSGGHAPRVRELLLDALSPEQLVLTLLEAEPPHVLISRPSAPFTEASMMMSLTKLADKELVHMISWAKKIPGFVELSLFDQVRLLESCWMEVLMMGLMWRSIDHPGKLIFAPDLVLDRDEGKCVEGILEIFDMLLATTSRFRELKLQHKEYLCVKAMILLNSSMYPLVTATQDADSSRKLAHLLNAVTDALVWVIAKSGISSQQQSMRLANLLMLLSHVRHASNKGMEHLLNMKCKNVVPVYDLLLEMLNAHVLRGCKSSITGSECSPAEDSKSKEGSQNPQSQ
Sequence of zebrafish Estrogen Receptor (ER1), esr1 (gene 259252) (P57717 whole entry, looked up, the tested form may be a part): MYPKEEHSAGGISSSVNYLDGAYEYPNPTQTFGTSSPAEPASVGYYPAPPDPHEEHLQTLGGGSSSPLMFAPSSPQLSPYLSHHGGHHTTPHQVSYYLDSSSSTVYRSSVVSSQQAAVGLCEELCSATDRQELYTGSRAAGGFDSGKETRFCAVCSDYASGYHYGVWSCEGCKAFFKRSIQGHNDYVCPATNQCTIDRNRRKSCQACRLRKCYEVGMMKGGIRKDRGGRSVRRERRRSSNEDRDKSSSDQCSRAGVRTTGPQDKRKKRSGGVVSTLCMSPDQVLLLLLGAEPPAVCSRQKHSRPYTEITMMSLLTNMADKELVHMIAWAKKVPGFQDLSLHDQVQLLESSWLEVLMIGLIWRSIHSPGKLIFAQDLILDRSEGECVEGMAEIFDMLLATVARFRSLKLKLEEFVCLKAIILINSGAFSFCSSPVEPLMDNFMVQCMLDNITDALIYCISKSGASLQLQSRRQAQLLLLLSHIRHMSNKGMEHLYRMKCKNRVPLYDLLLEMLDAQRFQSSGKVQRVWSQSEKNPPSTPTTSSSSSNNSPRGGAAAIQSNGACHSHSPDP
Sequence of zebrafish Thyroid Hormone Receptor beta (TRb), thrb (gene 30607) (Q9PVE4 whole entry, looked up, the tested form may be a part): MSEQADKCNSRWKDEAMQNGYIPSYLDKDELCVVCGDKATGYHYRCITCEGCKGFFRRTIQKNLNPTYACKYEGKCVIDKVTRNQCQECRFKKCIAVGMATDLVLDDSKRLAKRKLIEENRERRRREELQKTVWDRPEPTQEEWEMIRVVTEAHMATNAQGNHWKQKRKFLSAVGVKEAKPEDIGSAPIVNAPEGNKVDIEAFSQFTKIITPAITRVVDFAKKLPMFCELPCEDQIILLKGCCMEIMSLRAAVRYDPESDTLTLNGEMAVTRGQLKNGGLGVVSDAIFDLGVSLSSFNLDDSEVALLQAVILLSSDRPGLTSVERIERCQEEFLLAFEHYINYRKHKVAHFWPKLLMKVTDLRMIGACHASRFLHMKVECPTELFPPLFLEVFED
Sequence of human Thyroid hormone Receptor alpha (TRa), THRA (gene 7067) (P10827 whole entry, looked up, the tested form may be a part): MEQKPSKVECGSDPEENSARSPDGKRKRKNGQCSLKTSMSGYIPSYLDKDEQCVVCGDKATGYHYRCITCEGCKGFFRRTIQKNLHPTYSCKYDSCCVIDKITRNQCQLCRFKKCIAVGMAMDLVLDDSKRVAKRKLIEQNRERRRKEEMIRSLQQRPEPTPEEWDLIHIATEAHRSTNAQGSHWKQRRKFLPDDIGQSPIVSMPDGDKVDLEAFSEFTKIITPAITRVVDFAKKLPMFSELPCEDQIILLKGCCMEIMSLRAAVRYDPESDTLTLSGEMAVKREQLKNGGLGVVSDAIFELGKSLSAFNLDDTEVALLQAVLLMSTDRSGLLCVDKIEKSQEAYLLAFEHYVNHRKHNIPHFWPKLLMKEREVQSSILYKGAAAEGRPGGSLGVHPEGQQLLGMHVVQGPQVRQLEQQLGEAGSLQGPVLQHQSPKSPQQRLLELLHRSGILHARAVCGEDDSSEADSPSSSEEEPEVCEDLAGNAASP
Sequence of human Thyroid hormone Receptor beta (TRb), THRB (gene 7068) (P10828 whole entry, looked up, the tested form may be a part): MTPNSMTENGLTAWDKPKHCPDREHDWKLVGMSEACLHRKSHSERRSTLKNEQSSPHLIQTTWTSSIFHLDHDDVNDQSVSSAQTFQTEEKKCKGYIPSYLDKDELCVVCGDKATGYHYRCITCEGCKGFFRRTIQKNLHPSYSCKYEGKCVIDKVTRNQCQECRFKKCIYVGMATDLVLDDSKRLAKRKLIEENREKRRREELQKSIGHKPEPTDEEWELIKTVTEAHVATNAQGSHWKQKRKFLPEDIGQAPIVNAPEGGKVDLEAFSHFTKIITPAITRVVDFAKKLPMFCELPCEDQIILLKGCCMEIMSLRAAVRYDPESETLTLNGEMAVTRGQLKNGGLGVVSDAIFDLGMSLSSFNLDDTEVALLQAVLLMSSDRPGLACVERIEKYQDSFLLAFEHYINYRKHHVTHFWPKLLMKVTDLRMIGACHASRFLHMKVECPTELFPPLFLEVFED

On to `CCCCCOC(=O)c1ccccc1C(=O)OCCCCC`, for which the outcome in assay [1], in assay [2], in assay [3], in assay [4], in assay [5] and in [6] was inactive. The compound was called inactive in assay [7], in [8], in [9], in assay [10] and in assay [11]. The AC50 in assay [12] is 100 µM (active).
For the compound `CCC[CH2][Sn]([Cl])([CH2]CCC)[CH2]CCC`, the AC50 in assay [1] is 0.0865 µM (active); in assay [2] it was 0.228 µM (active); in assay [3] it was 0.159 µM (active); in assay [4], 0.084 µM (active); in [5], 1.54 µM (active). The compound was classed as inactive in assay [13], in assay [14] and in [15].
On to `Clc1ccc(C(c2ccc(Cl)cc2)C(Cl)Cl)cc1`, for which the call in assay [2], in assay [14], in assay [16] and in assay [15] was inactive. Also, the AC50 in assay [5] was 100 µM (active); in assay [6] it was 11.6 µM (active); in [9], 2.47 µM (active); in [17], 2.85 µM (active); in assay [10] it was 3.04 µM (active); in assay [12] it was 5.29 µM (active).
Regarding `CCC(C)c1ccc(O)cc1` (stereo not given), the outcome in assay [14] and in assay [16] was inactive. For the same compound, the AC50 is 6.55 µM (active) and 1.91 µM (active) in assay [6]; 5.47 µM (active) and 2.25 µM (active) in assay [7]; 37.7 µM (active) and 28.7 µM (active) in [15]; 6.12 µM (active) and 3.68 µM (active) in assay [9]; 14.5 µM (active) and 3.22 µM (active) in [17]; 5.13 µM (active) and 19.8 µM (active) in [10]. For the same compound, in assay [12], the half-maximal activity concentration (AC50) was 21 µM (active) and 12.9 µM (active).
On to `c1ccc2c(c1)-c1cccc3cccc-2c13`, for which the compound was classed as inactive in assay [14], in assay [6], in assay [7], in [16], in assay [15] and in [9]. Also, the result in [17], in [10] and in assay [12] was inactive. The AC50 was 27.7 µM (active) in [9] and 57.8 µM (active) in [12].
Consider `CC(C)(C)C(O)(CCc1ccc(Cl)cc1)Cn1cncn1` (stereo not given), for which the outcome in assay [14], in assay [6], in [16], in assay [15], in [9] and in assay [17] was inactive. Moreover, the result in assay [10] and in [11] was inactive. Besides, the concentration at half-maximal activity (AC50) is 25.8 µM (active) in assay [17]; 132 µM (active) and 61 µM (active) in assay [12].

As a reminder, the AC50 is the concentration giving half of the maximal activity seen.
